Assay outcomes as filed in PubChem.
The sample as a whole holds a higher share of hits than the screen did.
Pf Dd2 inh: qHTS Primary assay for Inhibitors of Plasmodium falciparum Dd2 growth in vitro | P. falciparum Dd2 growth, SYBR Green, 72 h | Potency, µM (top dose mostly 28.9 µM), usual class: inhibitors | actives 4.3% (n = 120,000) | AID 1347417, 2020; active = well fitted inhibition curve with a large enough effect; also: nearly all actives have a fitted effect of over 65% in size
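Readout: SYBR Green fluorescence, 485 nm excitation, 535 nm emission, after ~16 h lysis at 37C. Before that, Dd2-infected red cells (2.5% hematocrit) grew 72 h with compound, 29 uM top final concentration.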
Of the large screens only hits and unclear results are named; the others gave an inactive call.

CC(C)NC(=O)CN1C(=O)NC2(CCC(C(C)(C)C)CC2)C1=O (stereo not given)	none
Cn1ncc(N2CCCC(C(=O)O)C2)cc1=O (stereo not given)	none
CC1=C(C(=O)OC(C)(C)C)C(c2ccc(Cl)cc2)N2C(CC(=O)N3CCOCC3)=CSC2=N1 (stereo not given)	none
COCC1CN(C2CCC2)CC12CCN(C(=O)c1ccc(OC)c(F)c1)CC2 (stereo not given)	Pf Dd2 inh 5µM
Cn1nc(-c2ccc(F)cc2)cc1[C@H]1CN2CC[C@H]1C[C@@H]2CNC(=O)c1cccs1	Pf Dd2 inh 13µM
COc1ccc(-c2cc([C@H]3CN4CC[C@H]3C[C@@H]4CNC(=O)N3CCOCC3)nc(C)n2)cc1OC	none
CC[C@H]1CN(C(=O)Nc2cccc(C(F)(F)F)c2)CC[C@H]1CC(=O)NCc1ccccc1	none
COc1ccc2c(c1)C1(CCN(S(=O)(=O)c3cccc(Cl)c3)C1)C(=O)N2C (stereo not given)	Pf Dd2 inh 11µM
COc1ccc(C(=O)NC[C@@H]2C=C(C)[C@H](CC(=O)N3CCOCC3)C[C@H]2C(C)C)cc1	none
Cc1ccc(-n2ncc(C(=O)NCCCN3CCc4ccccc4C3)c2C2CCN(C(=O)OC(C)(C)C)CC2)c(C)c1	Pf Dd2 inh 7.1µM
CCNC(=O)N1CCC2(CC1)CC(N(C(=O)c1ccccc1)C1CC1)CCO2 (stereo not given)	none
N#Cc1ccc(C(=O)N2Cc3[nH]cnc3C[C@H]2c2nc(-c3ccc4c(c3)OCO4)no2)cc1	Pf Dd2 inh 10µM
CCO[C@H]1CN(C(=O)c2cc3ccc(OC)cc3n2C)C[C@@H]1O	none
Cc1ccccc1CN1Cc2nc(-c3ccsc3)ccc2OCC1=O	none
CN(CC(=O)O)c1ncc(CN2CCn3nc(C(O)CO)cc3C2)cn1 (stereo not given)	none
Cc1ccc(C(=O)N2CCC(C(NC(=O)c3ccccc3C)C(=O)NCC(C)C)CC2)cc1 (stereo not given)	Pf Dd2 inh 7.9µM
COCCC(=O)N1CCCN(S(=O)(=O)c2ccccc2)CCC(=O)NCC1	none
CC1=NS(=O)(=O)N(C)C=C1C(=O)OCc1nc(-c2ccc(Br)cc2)no1	none
COc1ccc(C2(C(=O)N3CCC(Cc4ccccc4)CC3)CCOCC2)cc1	none
CCn1ccc(C(=O)N2CCC(CCOC)(NS(C)(=O)=O)CC2)n1	none
COCCN1CCC2(CCC1=O)CCN(C(=O)C1CCOCC1)CC2	none
CCC(C(=O)NCc1nnc2c(-c3nc(C(C)C)no3)cccn12)c1ccccc1 (stereo not given)	none
COc1ccc(OC)c(CN2CCC3(CC2)CC3C(=O)N(C)CCOc2ccc(C)cc2)c1 (stereo not given)	none
CC(C)c1cc(C(=O)NCCc2noc(C3CCCO3)n2)nc2ncnn12 (stereo not given)	none
CCC(CC)c1cc([C@H]2CN3CC[C@H]2C[C@@H]3CNC(=O)Cc2cccs2)nc(-c2ccncc2)n1	Pf Dd2 inh 0.71µM
CCC(CC)c1cc([C@H]2CN3CC[C@H]2C[C@@H]3CNC(C)=O)nc(-c2ccncc2)n1	Pf Dd2 inh 2µM
CC(C)c1ccc(NC(=O)c2cc(S(=O)(=O)NC3CCCCC3)ccc2F)cc1	Pf Dd2 inh 7.9µM
COc1cccc(CC(=O)N2CCC(c3n[nH]c(=O)n3-c3ccccc3)CC2)c1	none
CC(Nc1ccc(-c2nc(CCCc3ccccc3)no2)cn1)c1cnn(C)c1 (stereo not given)	none
Cc1cccc([C@H]2C[C@@H](O)[C@@H](O)[C@@H]2NCC2CCCC2)c1	none
COc1ccc(C(=O)NCC(=O)N2CCN(c3ccccn3)CC2)c(C)c1	none
CC(=O)NC[C@@H]1C=C(C)[C@H](CC(=O)O)C[C@H]1C(C)C	none
Cc1ccn(CC(=O)NCCn2c(C)cnc2C2CC2)n1	none
Cc1ccc(C)c(NC(=O)N2CC(n3cc(COc4ccccc4)nn3)C2)c1	none
Cn1nc(-c2ccc3ccccc3c2)cc1[C@H]1CN2CC[C@H]1C[C@@H]2COC(=O)Nc1ccccc1	none
COc1ccc(OC)c(S(=O)(=O)NC[C@H]2C[C@@H]3CCN2C[C@@H]3c2cc(-c3ccco3)nc(C)n2)c1	none
CC(=O)c1cccc(NC(=O)NC[C@H]2C[C@@H]3CCN2C[C@@H]3c2cc(-c3cccs3)nc(C)n2)c1	none
CCC1CN(C(=O)N2CCC(C(=O)NCCC3=CCCCC3)CC2)c2cc(C)ccc2O1 (stereo not given)	Pf Dd2 inh 13µM
CCC(CC)C(=O)NC[C@H]1C[C@@H]2CCN1C[C@@H]2c1cc(-c2ccco2)nc(C)n1	none
Cc1nc(-c2ccc(F)cc2)cc([C@H]2CN3CC[C@H]2C[C@@H]3CNS(=O)(=O)Cc2ccccc2)n1	none
O=C1COCC2(CN1Cc1cccc(OC(F)(F)F)c1)CN(c1ccccc1F)C2	Pf Dd2 inh 2.5µM
COCCOc1ccnc(-c2noc([C@@H]3CCCN3Cc3ccc(C(=O)O)cc3)n2)c1	none
COc1ccc(N2Cc3c(NCCc4ccc(Cl)cc4)ncnc3N(C)CC2=O)cc1	none
COc1cccc(C(=O)N2CC(F)(F)C[C@H]2c2nc(C)no2)c1OC	none
CCC(=O)N1CCC(N2CC(OCC3CC3)C23CCOCC3)CC1 (stereo not given)	none
CCOc1ccc(CCNC(=O)c2ccc(C)c(-n3c(C)nc4cccnc43)c2)cc1OCC	none
NC(=O)c1ccc(CC2CCN(C(=O)c3cnccn3)CC2)cc1	none
Cc1cn2cc(C(=O)N(C)CCC(O)c3ccccc3)ccc2n1 (stereo not given)	none
Cc1ccc(-n2ncc(C(=O)NCCCN3CCCCC3)c2C2CCN(C(=O)OC(C)(C)C)CC2)c(C)c1	Pf Dd2 inh 8.9µM
COc1ccc(C(=O)N2C[C@@H](Oc3ccccc3)C[C@H]2C(=O)N2CCOCC2)cc1F	none
CN1CCN(Cc2c(O)ccc3cc(-c4ccccc4)c(=O)oc23)CC1	Pf Dd2 inh 10µM
COc1ccccc1-c1nnc(C2CCN(S(=O)(=O)c3ccc(F)c(C)c3)CC2)o1	none
O=C(CC1CCCN(c2cnn(CC3CC3)c(=O)c2)C1)NC1CCCC1 (stereo not given)	none
COCCCNC(=O)N1CCC2(CC1)CN(Cc1ccc(OC)cc1)C2=O	none
C[C@H]1CN(C(=O)Nc2ccc(F)cc2F)C[C@@H]1c1nc(-c2ccccc2)no1	none
CN(CC1CCOCC1)C(=O)Nc1cc(F)c(F)c(F)c1	none
Cc1ccc(C)c(NC(=O)Cn2cc(C(=O)c3ccc(Cl)cc3)c(=O)c3ccc(C)nc32)c1	none
COc1cccc(CN2CCOC[C@H](Oc3cccnc3)C2)c1	none
O=C(CC1CCCC1)NCCc1noc(Cc2ccccc2)n1	none
O=[S+]1([O-])NC2(CCN(Cc3cccc4ccccc34)C2)CNc2ccccc21 (stereo not given)	none
CCC(CC)c1cc([C@H]2CN3CC[C@H]2C[C@@H]3CNC(=O)c2cc(OC)c(OC)c(OC)c2)nc(-c2ccncc2)n1	none
COc1ccc(-c2cc([C@H]3CN4CC[C@H]3C[C@@H]4CN)nc(C)n2)cc1OC	Pf Dd2 inh 11µM
COCCNC(=O)c1ccc(-n2c(-c3ccccc3)cc3c2CCC(C)C3)cc1 (stereo not given)	none
Fc1ccc(OC2CN(Cc3ccsc3)C2)cc1F	none
COc1ccc(-n2nc(C)c([C@@H]3C=C[C@@H](NCc4ccc(N(C)C)cc4)C3)c2C)cc1	Pf Dd2 inh 1.6µM
O=C1N(c2ccccc2)C[C@H]2CN(C3CCOCC3)CCN12	none
COc1cccc(C2c3c(oc4ccc(C)cc4c3=O)C(=O)N2CCCN2CCOCC2)c1OC (stereo not given)	none
COc1ccc(NC(=O)OC[C@H]2C[C@@H]3CCN2C[C@@H]3c2cc(-c3ccccc3OC)nn2C)cc1	none
CCOCC(=O)N1CCC2(CC1)CN(C1CCC1)CC2COC (stereo not given)	none
CC1CN(C(=O)N2CCC(C(=O)NCCC3=CCCCC3)CC2)c2ccccc2O1 (stereo not given)	none
COCCOCc1nc(C2CCCN2)no1 (stereo not given)	none
CC(C)(C)CNCC1(O)CCCN(Cc2cccc(F)c2F)C1=O (stereo not given)	Pf Dd2 inh 4.5µM
